Experimental data published in PubChem BioAssay AID1159580 (chemical genetic matrix, 2015).
Out of some 5,500 compounds screened, about 2,000 (36%) were called active. Roughly 18% stayed inconclusive and do not appear here. Cut-off read from the data, not from the text of the source: active = normalized growth mostly below about 0.91 (no sharp cut-off); inconclusive = no clear call, values can overlap the other calls; inactive = mostly above about 0.92. This is one part of the list.

Assay: chemical genetic growth profiling, strain panel (AID 1159580);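 note: tested at 20 µM; growth read once vehicle control cultures reached saturation at 30 °C; 1 = growth at the plate median or of vehicle wells; lower values mean less growth of the strain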
Settings: growth OD

Measured: normalized growth

O=C(OC[C@H]1O[C@H](OC(=O)c2cc(O)c(O)c(OC(=O)c3cc(O)c(O)c(O)c3)c2)[C@H](OC(=O)c2cc(O)c(O)c(OC(=O)c3cc(O)c(O)c(O)c3)c2)[C@@H](OC(=O)c2cc(O)c(O)c(OC(=O)c3cc(O)c(O)c(O)c3)c2)[C@@H]1OC(=O)c1cc(O)c(O)c(OC(=O)c2cc(O)c(O)c(O)c2)c1)c1cc(O)c(O)c(OC(=O)c2cc(O)c(O)c(O)c2)c1
inactive: S. cerevisiae deletion strains, locus YKR026C, strain gcn3, active compounds read low 1.03 | S. cerevisiae deletion strains, locus YKR091W, strain srl3, active compounds read low 0.968 | S. cerevisiae deletion strains, locus YLL041C, strain sdh2, active compounds read low 0.951 | S. cerevisiae deletion strains, locus YLR113W, strain HOG1, active compounds read low 1.08 | S. cerevisiae deletion strains, locus YMR125W, strain sto1, active compounds read low 1.04 | S. cerevisiae deletion strains, locus YNL183C, strain NPR1, active compounds read low 0.988 | S. cerevisiae deletion strains, locus YNL248C, strain rpa49, active compounds read low 0.922 | S. cerevisiae deletion strains, locus YNR049C, strain mso1, active compounds read low 0.944 | S. cerevisiae deletion strains, locus YOL012C, strain htz1 0.275 | S. cerevisiae deletion strains, locus YOR231W, strain MKK1, active compounds read low 1.04 | S. cerevisiae deletion strains, locus YPL256C, strain CLN2, active compounds read low 1.14
active: S. cerevisiae deletion strains, locus YJR075W, strain HOC1, active compounds read low 0.104 | S. cerevisiae deletion strains, locus YKL009W, strain mrt4, active compounds read low 0.125 | S. cerevisiae deletion strains, locus YKL068W, active compounds read low 0.082 | S. cerevisiae deletion strains, locus YKL085W, strain MDH1 (second series), active compounds read low 0.0765 | S. cerevisiae deletion strains, locus YKL085W, strain MDH1, active compounds read low 0.0765 | S. cerevisiae deletion strains, locus YKL160W, strain elf1, active compounds read low 0.761 | S. cerevisiae deletion strains, locus YKL190W, strain CNB1, active compounds read low 0.0756 | S. cerevisiae deletion strains, locus YKR001C, strain vps1, active compounds read low 0.101 | S. cerevisiae deletion strains, locus YLL001W, strain dnm1, active compounds read low 0.693 | S. cerevisiae deletion strains, locus YLL026W, active compounds read low 0.689 | S. cerevisiae deletion strains, locus YLR027C, strain aat2, active compounds read low 0.82 | S. cerevisiae deletion strains, locus YLR039C, strain RIC1, active compounds read low 0.131 | S. cerevisiae deletion strains, locus YLR058C, strain SHM2, active compounds read low 0.0679 | S. cerevisiae deletion strains, locus YLR102C, strain apc9, active compounds read low 0.0965 | S. cerevisiae deletion strains, locus YLR221C, strain rsa3, active compounds read low 0.785 | S. cerevisiae deletion strains, locus YLR258W, strain gsy2, active compounds read low 0.807 | S. cerevisiae deletion strains, locus YLR262C, strain YPT6 (second series), active compounds read low 0.596 | S. cerevisiae deletion strains, locus YLR262C, strain YPT6, active compounds read low 0.149 | S. cerevisiae deletion strains, locus YLR268W, strain sec22, active compounds read low 0.115 | S. cerevisiae deletion strains, locus YLR320W, strain mms22, active compounds read low 0.777 | S. cerevisiae deletion strains, locus YLR330W, strain CHS5, active compounds read low 0.0805 | S. cerevisiae deletion strains, locus YLR342W, strain FKS1 (second series), active compounds read low 0.119 | S. cerevisiae deletion strains, locus YLR342W, strain FKS1, active compounds read low 0.662 | S. cerevisiae deletion strains, locus YLR357W, strain rsc2, active compounds read low 0.656 | S. cerevisiae deletion strains, locus YLR370C, strain arc18, active compounds read low 0.334 | S. cerevisiae deletion strains, locus YLR371W, strain rom2, active compounds read low 0.0958 | S. cerevisiae deletion strains, locus YLR384C, strain iki3, active compounds read low 0.784 | S. cerevisiae deletion strains, locus YLR418C, strain cdc73, active compounds read low 0.159 | S. cerevisiae deletion strains, locus YML016C, strain PPZ1, active compounds read low 0.0844 | S. cerevisiae deletion strains, locus YML032C, strain rad52, active compounds read low 0.103 | S. cerevisiae deletion strains, locus YML120C, strain ndi1, active compounds read low 0.617 | S. cerevisiae deletion strains, locus YML124C, strain tub3, active compounds read low 0.0933 | S. cerevisiae deletion strains, locus YMR058W, strain fet3, active compounds read low 0.901 | S. cerevisiae deletion strains, locus YMR078C, strain ctf18, active compounds read low 0.106 | S. cerevisiae deletion strains, locus YMR129W, active compounds read low 0.921 | S. cerevisiae deletion strains, locus YMR205C, strain PFK2, active compounds read low 0.721 | S. cerevisiae deletion strains, locus YMR223W, strain ubp8, active compounds read low 0.0998 | S. cerevisiae deletion strains, locus YMR231W, strain pep5, active compounds read low 0.148 | S. cerevisiae deletion strains, locus YMR263W, strain SAP30, active compounds read low 0.0929 | S. cerevisiae deletion strains, locus YMR307W, strain GAS1, active compounds read low 0.175 | S. cerevisiae deletion strains, locus YNL067W, strain RPL9B, active compounds read low 0.0835 | S. cerevisiae deletion strains, locus YNL071W, strain lat1, active compounds read low 0.88 | S. cerevisiae deletion strains, locus YNL128W, strain TEP1, active compounds read low 0.0962 | S. cerevisiae deletion strains, locus YNL153C, strain GIM3, active compounds read low 0.086 | S. cerevisiae deletion strains, locus YNL209W, strain ssb2, active compounds read low 0.363 | S. cerevisiae deletion strains, locus YNL233W, strain BNI4, active compounds read low 0.0934 | S. cerevisiae deletion strains, locus YNL250W, strain rad50, active compounds read low 0.0969 | S. cerevisiae deletion strains, locus YNL271C, strain bni1, active compounds read low 0.0916 | S. cerevisiae deletion strains, locus YNL298W, strain CLA4, active compounds read low 0.0929 | S. cerevisiae deletion strains, locus YNL307C, strain MCK1, active compounds read low 0.102 | S. cerevisiae deletion strains, locus YNL322C, strain KRE1 (second series), active compounds read low 0.853 | S. cerevisiae deletion strains, locus YNL322C, strain KRE1, active compounds read low 0.0735 | S. cerevisiae deletion strains, locus YNR052C, strain pop2, active compounds read low 0.0934 | S. cerevisiae deletion strains, locus YOL006C, strain TOP1, active compounds read low 0.155 | S. cerevisiae deletion strains, locus YOL147C, strain pex11, active compounds read low 0.0861 | S. cerevisiae deletion strains, locus YOR001W, strain rrp6, active compounds read low 0.663 | S. cerevisiae deletion strains, locus YOR061W, strain CKA2, active compounds read low 0.065 | S. cerevisiae deletion strains, locus YOR069W, strain VPS5, active compounds read low 0.0788 | S. cerevisiae deletion strains, locus YOR070C, strain gyp1, active compounds read low 0.404 | S. cerevisiae deletion strains, locus YOR080W, strain dia2, active compounds read low 0.349 | S. cerevisiae deletion strains, locus YOR083W, strain WHI5, active compounds read low 0.695 | S. cerevisiae deletion strains, locus YOR106W, strain vam3, active compounds read low 0.425 | S. cerevisiae deletion strains, locus YOR136W, strain idh2, active compounds read low 0.108 | S. cerevisiae deletion strains, locus YOR144C, strain elg1, active compounds read low 0.0856 | S. cerevisiae deletion strains, locus YOR184W, strain ser1, active compounds read low 0.124 | S. cerevisiae deletion strains, locus YOR265W, strain rbl2, active compounds read low 0.845 | S. cerevisiae deletion strains, locus YOR270C, strain vph1, active compounds read low 0.438 | S. cerevisiae deletion strains, locus YOR290C, strain snf2, active compounds read low 0.169 | S. cerevisiae deletion strains, locus YOR316C, strain cot1, active compounds read low 0.0869 | S. cerevisiae deletion strains, locus YPL051W, strain arl3, active compounds read low 0.565 | S. cerevisiae deletion strains, locus YPL055C, strain LGE1, active compounds read low 0.103 | S. cerevisiae deletion strains, locus YPL078C, strain atp4, active compounds read low 0.582 | S. cerevisiae deletion strains, locus YPL106C, strain sse1, active compounds read low 0.829 | S. cerevisiae deletion strains, locus YPL240C, strain hsp82, active compounds read low 0.889 | S. cerevisiae deletion strains, locus YPL241C, strain CIN2, active compounds read low 0.0787 | S. cerevisiae deletion strains, locus YPR119W, strain clb2, active compounds read low 0.0923 | S. cerevisiae deletion strains, locus YPR141C, strain kar3, active compounds read low 0.096 | S. cerevisiae deletion strains, locus YPR163C, strain tif3, active compounds read low 0.102 | S. cerevisiae deletion strains, locus YPR167C, strain met16, active compounds read low 0.0927 | S. cerevisiae deletion strains, strain wtn01, active compounds read low 0.0926 | S. cerevisiae strains, strain wild type, active compounds read low 0.0831
